# INS-1E GSIS act: primary screen for activators of insulin secretion dependent on glucose, INS-1E cells, GLuc reporter luminescence | activation, % at 16.6 µM | INS-1E GLuc reporter insulin secretion, 2-3 h | 370,000 tested, 0.61% active;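 active = lowest replicate activation of at least 40%, so every replicate reaches that level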;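 also: 0% = median of neutral control wells and 100% = median of IBMX positive control wells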
# SIRT5 inh: blocks human SIRT5 desuccinylation of peptide; AID 652115; 330,000 tested, 1.1% active; Q9NXA8; inhibition, % at 15 µM; Purified SirT5, succinyl-peptide AMC, trypsin-coupled fluorescence; in the data active = inhibition above about 15%
# FGF22 binding: binders of recombinant human FGF22 by thermal shift | SYPRO orange fluorescence; percent of sucrose octasulfate shift, DMSO zero | activity (Tm shift, normalised), % at 9.99 µM | 340,000 tested, 1.5% active;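 active = mean Tm shift, scaled 0 neutral to 100 positive control, at about 1.3% or above, every replicate too, limit read from the data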
# ERAP1 inh: blocks human ERAP1 aminopeptidase activity. 340,000 tested, 0.15% active. recombinant ERAP1, Leu-AMC fluorescence, 60 min. Q9NZ08. AID 652197. inhibition, % at 10.7 µM;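 active = mean replicate inhibition of at least 30%, or all replicates individually reaching that 30% level; inactive = mean below 30% and not every replicate reaching it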;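 also: 0% = neutral control wells and 100% = L-leucinethiol positive control wells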
# CASP6 VEID inh: inhibitors of human caspase-6 | inhibition, % at 12.5 µM | P55212 | purified caspase-6, Z-VEID-R110 cleavage fluorescence | 350,000 tested, 0.53% active;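 active = mean inhibition across replicates at least about 35%, with every replicate also reaching that limit, limit read from the data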;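 also: 0% = median of neutral control wells and 100% = no fluorescence left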
# Target sequence (P55212 24-179 limits assumed): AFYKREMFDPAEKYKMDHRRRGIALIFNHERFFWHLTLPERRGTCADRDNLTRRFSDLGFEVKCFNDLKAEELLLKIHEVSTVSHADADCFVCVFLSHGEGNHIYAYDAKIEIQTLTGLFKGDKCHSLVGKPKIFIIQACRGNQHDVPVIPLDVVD
# Target sequence (P55212 194-293 limits assumed): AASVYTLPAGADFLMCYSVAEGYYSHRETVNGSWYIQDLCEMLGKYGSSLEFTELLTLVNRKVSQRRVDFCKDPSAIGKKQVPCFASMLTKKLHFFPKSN
# CASP1 counter: blocks human caspase-1 in a selectivity counter-screen; 100 tested, under 10 active; shares compounds with CASP6 VEID inh; purified caspase-1, Z-YVAD-R110 cleavage fluorescence; activity change, negative = inhibition, % at 35 µM; AID 743289;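 active = compounds lowering fluorescence whose fitted half-maximal concentration is no more than twice their top tested dose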
# Numbers without * were called inactive; · = not tested or not shown. An excerpt weighted towards active compounds, which were near 3.3% of everything screened.
SMILES,INS-1E GSIS act,SIRT5 inh,FGF22 binding,ERAP1 inh,CASP6 VEID inh,CASP1 counter
O=C(CC1CCCCC1)NCCOc1ccccc1,-8,·,·,·,·,·
Cc1c(NC(=O)C(C)OC(=O)c2ccc([N+](=O)[O-])s2)c(=O)n(-c2ccccc2)n1C (centres undefined),-19,-3,0,0,94*,4
CC(CNc1ccccc1O)C(=O)O (centres undefined),35,7,0,1,56*,-2
CCCCN(C(=O)c1cccc(-n2cccc2)c1)c1c(N)n(CCC)c(=O)[nH]c1=O,16,1,0,-3,41*,8
CCCCN1CCC(=O)NC1=O,10,3,0,0,-2,·
C[C@@H]1CN([C@@H](C)CO)C(=O)Cc2cc(NC(=O)Cc3ccccc3)ccc2O[C@@H]1CN(C)Cc1ccc(C(F)(F)F)cc1,-41,5,-1,2,1,·
O=C(C[C@@H]1C[C@H]2c3cc(NC(=O)NC4CCCCC4)ccc3O[C@H]2[C@H](CO)O1)NCc1ccccn1,22,1,1,29,75*,1
Cc1ccc(C(=O)O/N=C(\N)c2ccccn2)c(Cl)c1,-14,4,0,0,4,·
C[C@H](O)C#Cc1ccc2c(c1)O[C@H](CN(C)C(=O)C1CCC1)[C@@H](C)CN([C@H](C)CO)S2(=O)=O,3,-4,0,0,2,·
C/C=C/c1ccc([C@H]2[C@@H](CO)N(C(=O)c3ccccc3)C23CN(C(C)=O)C3)cc1,-2,-4,0,2,0,·
CN(C)CC(=O)N[C@@H]1CC[C@H](CCNC(=O)C2CC2)O[C@@H]1CO,12,-2,·,2,-1,·
CCCN(C(=O)c1cccc(-n2cccc2)c1)c1c(N)n(Cc2ccccc2)c(=O)[nH]c1=O,20,8,0,4,71*,9
Nc1cc2c(cc1Br)[nH]c(=O)c1ccccc12,·,-1,0,3,42*,6
O=c1cc2oc3cc(O)c(O)cc3c(-c3ccccc3[N+](=O)[O-])c-2cc1O,-1,16*,0,-6,96*,-1
COc1ccccc1NC(=O)COC(=O)CCC1CCCC1,8,6,0,-7,1,·
Cc1ccc(S(=O)c2ccc([N+](=O)[O-])c3nonc23)cc1 (centres undefined),-37,15*,1,20,91*,21
Cn1c(=O)c2c(-c3ccccc3)n(-c3ccc(N)cc3)cc2n(C)c1=O,-7,0,0,-7,83*,-1
CC(C)N(Cc1nccn1C)C(=O)c1cc(COc2ccc3ncccc3c2)on1,-11,-2,0,-2,0,·
O=C(O)/C(=C\c1ccc(Cl)c([N+](=O)[O-])c1)c1ccc(S(=O)(=O)N2CCCC2)s1,·,9,0,5,70*,11
CN1CCN(C(=O)C[C@@H]2C=C[C@H](NC(=O)Cc3ccccn3)[C@@H](CO)O2)CC1,3,5,0,0,-11,·
CCOc1ccc2nc(NC(=O)CSc3cn[nH]n3)sc2c1,5,-4,0,-5,6,·
Cc1ccccc1-c1cnc2c(c1)C(=O)N([C@H](C)CO)C[C@@H](C)[C@@H](CN(C)C(=O)c1ccncc1)O2,4,-4,0,0,0,·
O=C(O)C1CCCCC1C(=O)Nc1cccc(Br)c1 (centres undefined),-10,·,0,-9,75*,-2
CC(C)NC(=O)N(C)C[C@H]1Oc2cc(-c3cncnc3)ccc2S(=O)(=O)N([C@H](C)CO)C[C@H]1C,14,-3,0,-1,-3,·
Cn1cnc(S(=O)(=O)N[C@H]2CC[C@@H](CC(=O)N3CCN(c4ccccc4)CC3)O[C@H]2CO)c1,12,-3,0,-1,-1,·
O=C(O)CC(CCc1ccccc1)OC1OC(CO)C(O)C(O)C1O (centres undefined),8,3,0,32*,71*,22
O=[N+]([O-])c1c(Nc2ccccn2)cc(Cl)c2nonc12,·,-6,0,4,59*,-1
CCN(CCn1cccn1)Cc1nc(-c2ccccc2)no1,6,0,0,6,1,·
